Data from ChEMBL document CHEMBL3988442, “University of Dundee, Small-Polar-MMV Screening Library” (2021).

Experiments:
[1] = biological target: T1, Aspartate--tRNA(Asp/Asn) ligase (Mycobacterium tuberculosis (strain ATCC 25618 / H37Rv)) (UniProt P9WFW3); assay: Assay for Asp RNA synthetase-1 from Mycobacterium tuberculosis; format: functional; design: scale not given: direction of the effect not stated beside the values; conditions: 30 µM; note: in the data most compounds retested in dose-response had high values
T1 sequence (whole entry): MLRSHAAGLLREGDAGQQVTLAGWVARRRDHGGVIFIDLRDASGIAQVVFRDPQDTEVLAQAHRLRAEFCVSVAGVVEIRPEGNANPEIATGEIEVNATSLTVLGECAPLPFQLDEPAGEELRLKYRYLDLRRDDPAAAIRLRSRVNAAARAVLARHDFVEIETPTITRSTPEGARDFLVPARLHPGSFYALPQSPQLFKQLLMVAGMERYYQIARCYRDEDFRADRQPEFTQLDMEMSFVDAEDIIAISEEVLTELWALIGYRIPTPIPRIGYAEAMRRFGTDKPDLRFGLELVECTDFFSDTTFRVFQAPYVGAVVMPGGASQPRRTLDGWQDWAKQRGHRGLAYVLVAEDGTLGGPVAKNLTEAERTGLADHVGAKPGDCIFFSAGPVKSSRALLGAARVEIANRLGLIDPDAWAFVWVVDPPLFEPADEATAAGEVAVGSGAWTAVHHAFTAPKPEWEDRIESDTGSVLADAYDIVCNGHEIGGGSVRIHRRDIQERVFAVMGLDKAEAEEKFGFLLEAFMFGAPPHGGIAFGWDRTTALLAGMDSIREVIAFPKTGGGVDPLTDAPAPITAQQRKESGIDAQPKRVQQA

[2] = biological target: Shiga toxin 2 (Escherichia coli O157:H7) (UniProt P09385+P09386); assay: E. coli 0.157:H7 Shiga Toxin SOP - stx2 screening assay; format: functional; design: scale not given: direction of the effect not stated beside the values; conditions: 30 µM

**Q.** Which Percent Effect [1] does the source give for `CCCNC(=O)c1cc2c(nc1O)CCC(C)C2` (centres undefined) here?
**A.** Its Percent Effect is -2.53%.

**Q.** What about the Percent Effect [2] of the same compound?
**A.** Its Percent Effect is -21.4%.

**Q.** For `COc1c(CNC2CCCOc3ccccc32)c(C)nn1C` (centres undefined), which Percent Effect [1] is on record?
**A.** The Percent Effect was -2.86%.

**Q.** What about the Percent Effect [2] of the same compound?
**A.** The Percent Effect was -2.26%.

**Q.** Which results are given for `CN1CCC(c2cccc(Cc3ccc(F)cc3)n2)CC1`?
**A.** Percent Effect [1]: -0.194%; Percent Effect [2]: -29.1%

**Q.** Which Percent Effect [1] does the source give for `COCCCNC(=O)CN1CCCC1c1c(C)nn(C)c1Cl` (centres undefined) here?
**A.** Its Percent Effect is -4.32%.

**Q.** And the Percent Effect [2]?
**A.** Its Percent Effect is -37%.

**Q.** Which Percent Effect [1] does the source give for `Cn1cccc1C(=O)N1CCN(CC2CC2)c2ncccc2C1` here?
**A.** The Percent Effect was 2.01%.

**Q.** What about the Percent Effect [2] of the same compound?
**A.** The Percent Effect was -11.1%.

**Q.** Which results are given for `COc1c(CNC2CCOc3ccccc32)c(C(C)C)nn1C` (centres undefined)?
**A.** Percent Effect [1]: 0.728%; Percent Effect [2]: 2.37%

**Q.** How did the Percent Effect [1] turn out when `CN(C)c1cc2c(nn1)CCN(C(=O)C1Cc3ccccc3S1)C2` (centres undefined) was run?
**A.** The Percent Effect was 1.89%.

**Q.** And the Percent Effect [2]?
**A.** The Percent Effect was -20.9%.

**Q.** Which results are given for `Cc1cnn(CC2CCCCN2C(=O)Cc2csc(C)n2)c1` (centres undefined)?
**A.** Percent Effect [1]: -2.23%; Percent Effect [2]: 1.16%

**Q.** Which Percent Effect [1] does the source give for `COc1cccc(CN2C[C@@H]3COC[C@]3(COCc3ccncc3)C2)c1` here?
**A.** Its Percent Effect is 2.95%.

**Q.** What about the Percent Effect [2] of the same compound?
**A.** Its Percent Effect is 5.94%.

**Q.** For `Nc1nccc(N2CCC(Cc3ccccc3Cl)(C(=O)O)CC2)n1`, which Percent Effect [1] is on record?
**A.** The Percent Effect was -0.368%.

**Q.** And the Percent Effect [2]?
**A.** The Percent Effect was -4.46%.

**Q.** `Cc1cnc(NC(=O)N2CCCC2)s1` was tested. Which Percent Effect [1] did it give?
**A.** Its Percent Effect is 1.37%.

**Q.** And the Percent Effect [2]?
**A.** The Percent Effect was 1.43%.

**Q.** With `O=C(NCCc1coc(-c2ccc(F)cc2)n1)NC1CCC(O)CC1` (centres undefined) as the compound, how does the Percent Effect [1] read?
**A.** The Percent Effect was -3.81%.

**Q.** And the Percent Effect [2]?
**A.** The Percent Effect was -24.9%.

**Q.** Which results are given for `Cc1nc(CN2CCc3ncnc(-c4ccc(F)cc4)c3CC2)cs1`?
**A.** Percent Effect [1]: -0.199%; Percent Effect [2]: 5.58%

**Q.** What does the source list for `CN(C)S(=O)(=O)N1C[C@@H](Oc2ccccn2)[C@H]2OCCC[C@H]21`?
**A.** Percent Effect [1]: 2.06%; Percent Effect [2]: -15.9%

**Q.** Which Percent Effect [1] does the source give for `Cn1cc(CN2CCCN(C(=O)c3cc[nH]n3)CC2)cn1` here?
**A.** The Percent Effect was -4.23%.

**Q.** What about the Percent Effect [2] of the same compound?
**A.** Its Percent Effect is -19.9%.

**Q.** With `Cc1nc(N2CCCC2)nc2c1CN(C(=O)N1CCOCC1)CC2` as the compound, how does the Percent Effect [1] read?
**A.** The Percent Effect was 0.478%.

**Q.** What about the Percent Effect [2] of the same compound?
**A.** The Percent Effect was -3.98%.

**Q.** How did the Percent Effect [1] turn out when `COc1ccc(C2OC(COc3ccccc3Br)=NN2C(C)=O)cc1` (centres undefined) was run?
**A.** Its Percent Effect is 0.568%.

**Q.** What about the Percent Effect [2] of the same compound?
**A.** Its Percent Effect is -36.2%.

**Q.** For `CCN1CCN(C(=O)C(C)N2CCN(Cc3nccn3C)CC2)CC1` (centres undefined), which Percent Effect [1] is on record?
**A.** Its Percent Effect is 0.262%.

**Q.** What about the Percent Effect [2] of the same compound?
**A.** The Percent Effect was -3.01%.

**Q.** For `Cn1cc(CN2C[C@@H]3COC[C@@H](C(=O)N4CCCCO4)[C@@H]3C2)cn1`, which Percent Effect [1] is on record?
**A.** The Percent Effect was -1.16%.

**Q.** And the Percent Effect [2]?
**A.** Its Percent Effect is -15.2%.

**Q.** What does the source list for `O=C(c1ncccn1)N1C[C@H]2CCC[C@@]2(COCc2cccnc2)C1`?
**A.** Percent Effect [1]: 1.54%; Percent Effect [2]: -6.19%

**Q.** For `Cc1cccc(COC[C@H]2CC[C@H]3[C@H](CCN3C(=O)CC3CC3)O2)n1`, which Percent Effect [1] is on record?
**A.** The Percent Effect was -1.43%.

**Q.** And the Percent Effect [2]?
**A.** The Percent Effect was 1.2%.

**Q.** Which Percent Effect [1] does the source give for `COc1ccc(C2CCCN2C(=O)CCNc2ncccn2)cc1` (centres undefined) here?
**A.** Its Percent Effect is 5.17%.

**Q.** What about the Percent Effect [2] of the same compound?
**A.** The Percent Effect was -17%.

**Q.** How did the Percent Effect [1] turn out when `O=C(O)c1nnn(Cc2cccc(C(F)(F)F)c2)c1-c1cccnc1` was run?
**A.** Its Percent Effect is -1.36%.

**Q.** What about the Percent Effect [2] of the same compound?
**A.** The Percent Effect was -46.6%.

**Q.** What does the source list for `CN(Cc1cnn(C)c1)C(=O)NCc1csc(Br)c1`?
**A.** Percent Effect [1]: 4.08%; Percent Effect [2]: 32.1%

**Q.** How did the Percent Effect [1] turn out when `CC(C)NC(=O)N1CCc2nc(C(=O)NCc3ccccc3)sc2CC1` was run?
**A.** Its Percent Effect is 0.168%.

**Q.** And the Percent Effect [2]?
**A.** The Percent Effect was 4.49%.

**Q.** For `COc1cccc(CCC(=O)N2CCCCC2Cn2cccn2)c1` (centres undefined), which Percent Effect [1] is on record?
**A.** The Percent Effect was 1.44%.

**Q.** What about the Percent Effect [2] of the same compound?
**A.** Its Percent Effect is 22.5%.

**Q.** Which Percent Effect [1] does the source give for `Cc1nn(C)cc1CN(C)Cc1cc2c(cc1OC(F)F)OCO2` here?
**A.** Its Percent Effect is 3.57%.

**Q.** And the Percent Effect [2]?
**A.** Its Percent Effect is -11.3%.
